# Experimental data: PubChem BioAssay AID743484 (Broad Institute, 2014)
# Measured potencies and affinities stand elsewhere. Calls of active or inactive are those of the source.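 Rule for the calls: active = cell-killing compounds whose fitted half-effect concentration is at most twice their highest valid dose; inconclusive = flat curve with 30 to 70% signal loss, or poor fit; inactive = the rest.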
# Experiment: A549 lung cell viability reduction – CellTiter-Glo luminescence, cherry-pick, cytotoxicity control, dose response (AID 743484)
# Conditions: CellTiter-Glo ATP luminescence, 72 h; series mostly up to 26 µM; activity change, negative = cytotoxicity: at the top concentration
row,SMILES,"activity change, negative = cytotoxicity"
1,C[C@@H]1CCCCO[C@H](CN(C)CC2CC2)[C@H](C)CN([C@@H](C)CO)C(=O)c2cc(NC(=O)Nc3cccc4ccccc34)ccc2O1,0.732 unspecified (inactive)
2,COc1ccc2[nH]c3c(=O)n(CCCCC(=O)NCCC(C)C)c(=S)[nH]c3c2c1,32.3 unspecified (inactive)
3,COC(=O)c1c(NC(=O)CCC(=O)O)sc(Cc2ccccc2)c1C,4.37 unspecified (inactive)
4,CCn1c(-c2cc(-c3ccc(OC(C)C)cc3)nc3ccccc23)n[nH]c1=S,10.4 unspecified (inactive)
5,COc1ccc(Nc2oc(-c3ccco3)nc2S(=O)(=O)c2ccc(F)cc2)cc1,9.83 unspecified (inactive)
6,C[C@@H]1CCCCO[C@H](CN(C)C(=O)CCCN(C)C)[C@H](C)CN([C@@H](C)CO)C(=O)c2cc(NC(=O)Nc3cccc4ccccc34)ccc2O1,27.8 unspecified (inactive)
7,Cc1cc(C)c(OCCNC(=O)c2ccccc2Sc2ccccc2C#N)c(C)c1,-7.36 unspecified (inactive)
8,O=C(O)c1cc([N+](=O)[O-])ccc1NCc1ccccc1,10.3 unspecified (inactive)
9,Cc1ccc(C)c(NC(=O)CSc2nc3nc(-c4cccs4)cc(C(F)(F)F)c3c(=O)[nH]2)c1,28.3 unspecified (inactive)
10,Cc1noc(C)c1NC(=O)Nc1ccc2c(c1)C(=O)N([C@H](C)CO)C[C@@H](C)[C@@H](CN(C)C(=O)Nc1ccc3c(c1)OCO3)OCCCC[C@@H](C)O2,6.85 unspecified (inactive)
11,CCOC(=O)c1c(NC(=O)Cc2cccs2)sc(C)c1C,12 unspecified (inactive)
12,COc1ccc(-n2cc(-c3ccccc3)c3c(N4CCOCC4)ncnc32)cc1,19.9 unspecified (inactive)
13,CC[C@H]1OC(=O)[C@H](C)[C@@H](O[C@H]2C[C@@](C)(OC)[C@@H](O)[C@H](C)O2)[C@H](C)[C@@H](O[C@@H]2O[C@H](C)C[C@H](N(C)C)[C@H]2O)[C@](C)(O)C[C@@H](C)[C@@H]2N[C@@H](COCCOC)O[C@H]([C@H]2C)[C@]1(C)O,-8.75 unspecified (inactive)
14,Cc1[nH]c(=S)sc1Cc1ccc(Cl)c(Cl)c1,19.8 unspecified (inactive)
15,COc1cccc(C(=O)Nc2cc(C)nn2-c2ccccc2)c1OC,-3.18 unspecified (inactive)
16,COc1ccc(Cn2c(-c3ccc(Cl)cc3)c[n+]3ccccc23)cc1,-1.67 unspecified (inactive)
17,CCOc1ccccc1NC(=O)c1ccc2ccccc2c1,6.53 unspecified (inactive)
18,Cc1c(C(=O)O)sc2nc(CSc3ncc(C(F)(F)F)cc3Cl)[nH]c(=O)c12,10.5 unspecified (inactive)
19,Cc1ccc(S(=O)(=O)N2CC[C@H]3[C@H](CO)Nc4ccc(Br)cc4[C@H]32)cc1,-0.943 unspecified (inactive)
